Experimental data published in publication PMC11006913.

Target: NKX3-2 (Homo sapiens, UniProt P78367 192-278, P234S)
Assay: PBM; 200 nM protein, PBS
Settings: dsDNA, one strand shown

NKX3-2 (Homo sapiens, UniProt P78367 192-278, P234S), sequence (P78367 192-278 P234S): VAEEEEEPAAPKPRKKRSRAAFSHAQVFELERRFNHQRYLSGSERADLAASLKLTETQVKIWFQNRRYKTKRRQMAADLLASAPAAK

In order of falling binding signal:
1. CCACTTCG  12.8 upbm affinity estimate (log intensity, higher = more binding, comparable within an allelic series)
2. CAAAGTGG  12.8 upbm affinity estimate (log intensity, higher = more binding, comparable within an allelic series)
3. GAAGTGGC  12.7 upbm affinity estimate (log intensity, higher = more binding, comparable within an allelic series)
4. CACTTACG  12.7 upbm affinity estimate (log intensity, higher = more binding, comparable within an allelic series)
5. CCCACTTC  12.7 upbm affinity estimate (log intensity, higher = more binding, comparable within an allelic series)
6. CCACTCAG  12.6 upbm affinity estimate (log intensity, higher = more binding, comparable within an allelic series)
7. AAGTGCCG  12.5 upbm affinity estimate (log intensity, higher = more binding, comparable within an allelic series)
8. AGCACTTC  12.4 upbm affinity estimate (log intensity, higher = more binding, comparable within an allelic series)
9. AAAGTGGG  12.4 upbm affinity estimate (log intensity, higher = more binding, comparable within an allelic series)
10. AGTGCACT  12.3 upbm affinity estimate (log intensity, higher = more binding, comparable within an allelic series)
11. AGACCACT  12 upbm affinity estimate (log intensity, higher = more binding, comparable within an allelic series)
12. AAGGGCCT  11.9 upbm affinity estimate (log intensity, higher = more binding, comparable within an allelic series)
13. GAGTAGAC  11.6 upbm affinity estimate (log intensity, higher = more binding, comparable within an allelic series)
14. ACTTACTG  11.6 upbm affinity estimate (log intensity, higher = more binding, comparable within an allelic series)
15. AAGTATAC  11.6 upbm affinity estimate (log intensity, higher = more binding, comparable within an allelic series)
16. ACTCTGAT  11.5 upbm affinity estimate (log intensity, higher = more binding, comparable within an allelic series)
17. CCGAGTAC  11.5 upbm affinity estimate (log intensity, higher = more binding, comparable within an allelic series)
18. AAAAGGGT  11.5 upbm affinity estimate (log intensity, higher = more binding, comparable within an allelic series)
19. CTCTAGAG  10.9 upbm affinity estimate (log intensity, higher = more binding, comparable within an allelic series)
20. CCCCGCAA  10.7 upbm affinity estimate (log intensity, higher = more binding, comparable within an allelic series)
21. ACGATCGA  10.7 upbm affinity estimate (log intensity, higher = more binding, comparable within an allelic series)
22. CCTGCCCG  10.7 upbm affinity estimate (log intensity, higher = more binding, comparable within an allelic series)
23. GAGCTAGC  10.7 upbm affinity estimate (log intensity, higher = more binding, comparable within an allelic series)
24. CGACGGCC  10.7 upbm affinity estimate (log intensity, higher = more binding, comparable within an allelic series)
25. CGGTGAGC  10.6 upbm affinity estimate (log intensity, higher = more binding, comparable within an allelic series)
26. ACACACCG  10.6 upbm affinity estimate (log intensity, higher = more binding, comparable within an allelic series)
27. CCTATGGC  10.6 upbm affinity estimate (log intensity, higher = more binding, comparable within an allelic series)
28. GCACCCAA  10.6 upbm affinity estimate (log intensity, higher = more binding, comparable within an allelic series)
29. CAAACCAG  10.6 upbm affinity estimate (log intensity, higher = more binding, comparable within an allelic series)
30. CCAGGTTA  10.6 upbm affinity estimate (log intensity, higher = more binding, comparable within an allelic series)
31. AGCCGCGC  10.5 upbm affinity estimate (log intensity, higher = more binding, comparable within an allelic series)
32. CTGGCAAG  10.5 upbm affinity estimate (log intensity, higher = more binding, comparable within an allelic series)
33. AAACCGCG  10.5 upbm affinity estimate (log intensity, higher = more binding, comparable within an allelic series)
34. GGTGGTAC  10.5 upbm affinity estimate (log intensity, higher = more binding, comparable within an allelic series)
35. AACGTGGC  10.5 upbm affinity estimate (log intensity, higher = more binding, comparable within an allelic series)
36. ACCGCTGG  10.5 upbm affinity estimate (log intensity, higher = more binding, comparable within an allelic series)
37. AGCATTCC  10.4 upbm affinity estimate (log intensity, higher = more binding, comparable within an allelic series)
38. CGGCTGGC  10.4 upbm affinity estimate (log intensity, higher = more binding, comparable within an allelic series)
39. CCCACGGG  10.3 upbm affinity estimate (log intensity, higher = more binding, comparable within an allelic series)

Target: NKX3-2 (Homo sapiens, UniProt P78367 192-278)
Sequence (P78367 192-278): as the sequence (P78367 192-278 P234S) above, with S43P counted along it
Assay: PBM; 200 nM protein, PBS
Settings: dsDNA, one strand shown

In order of falling binding signal:
1. CCACTTCG  12.9 upbm affinity estimate (log intensity, higher = more binding, comparable within an allelic series)
2. CAAAGTGG  12.9 upbm affinity estimate (log intensity, higher = more binding, comparable within an allelic series)
3. GAAGTGGC  12.8 upbm affinity estimate (log intensity, higher = more binding, comparable within an allelic series)
4. CACTTACG  12.8 upbm affinity estimate (log intensity, higher = more binding, comparable within an allelic series)
5. CCCACTTC  12.8 upbm affinity estimate (log intensity, higher = more binding, comparable within an allelic series)
6. CCACTCAG  12.7 upbm affinity estimate (log intensity, higher = more binding, comparable within an allelic series)
7. AAGTGCCG  12.6 upbm affinity estimate (log intensity, higher = more binding, comparable within an allelic series)
8. AGTGCACT  12.6 upbm affinity estimate (log intensity, higher = more binding, comparable within an allelic series)
9. AAAGTGGG  12.6 upbm affinity estimate (log intensity, higher = more binding, comparable within an allelic series)
10. AGCACTTC  12.4 upbm affinity estimate (log intensity, higher = more binding, comparable within an allelic series)
11. AGACCACT  12.1 upbm affinity estimate (log intensity, higher = more binding, comparable within an allelic series)
12. AAGGGCCT  12 upbm affinity estimate (log intensity, higher = more binding, comparable within an allelic series)
13. ACTTACTG  11.7 upbm affinity estimate (log intensity, higher = more binding, comparable within an allelic series)
14. AAGTATAC  11.7 upbm affinity estimate (log intensity, higher = more binding, comparable within an allelic series)
15. ACTCTGAT  11.6 upbm affinity estimate (log intensity, higher = more binding, comparable within an allelic series)
16. CCGAGTAC  11.6 upbm affinity estimate (log intensity, higher = more binding, comparable within an allelic series)
17. GAGTAGAC  11.6 upbm affinity estimate (log intensity, higher = more binding, comparable within an allelic series)
18. AAAAGGGT  11.6 upbm affinity estimate (log intensity, higher = more binding, comparable within an allelic series)
19. CTCTAGAG  10.9 upbm affinity estimate (log intensity, higher = more binding, comparable within an allelic series)
20. CCAGGTTA  10.8 upbm affinity estimate (log intensity, higher = more binding, comparable within an allelic series)
21. CCCCGCAA  10.7 upbm affinity estimate (log intensity, higher = more binding, comparable within an allelic series)
22. ACGATCGA  10.7 upbm affinity estimate (log intensity, higher = more binding, comparable within an allelic series)
23. CCTGCCCG  10.7 upbm affinity estimate (log intensity, higher = more binding, comparable within an allelic series)
24. GAGCTAGC  10.7 upbm affinity estimate (log intensity, higher = more binding, comparable within an allelic series)
25. CGGTGAGC  10.7 upbm affinity estimate (log intensity, higher = more binding, comparable within an allelic series)
26. CAAACCAG  10.7 upbm affinity estimate (log intensity, higher = more binding, comparable within an allelic series)
27. GGTGGTAC  10.6 upbm affinity estimate (log intensity, higher = more binding, comparable within an allelic series)
28. ACACACCG  10.6 upbm affinity estimate (log intensity, higher = more binding, comparable within an allelic series)
29. CCTATGGC  10.6 upbm affinity estimate (log intensity, higher = more binding, comparable within an allelic series)
30. GCACCCAA  10.6 upbm affinity estimate (log intensity, higher = more binding, comparable within an allelic series)
31. CGACGGCC  10.6 upbm affinity estimate (log intensity, higher = more binding, comparable within an allelic series)
32. AGCCGCGC  10.5 upbm affinity estimate (log intensity, higher = more binding, comparable within an allelic series)
33. CTGGCAAG  10.5 upbm affinity estimate (log intensity, higher = more binding, comparable within an allelic series)
34. AAACCGCG  10.5 upbm affinity estimate (log intensity, higher = more binding, comparable within an allelic series)
35. AACGTGGC  10.5 upbm affinity estimate (log intensity, higher = more binding, comparable within an allelic series)
36. ACCGCTGG  10.5 upbm affinity estimate (log intensity, higher = more binding, comparable within an allelic series)
37. AGCATTCC  10.4 upbm affinity estimate (log intensity, higher = more binding, comparable within an allelic series)
38. CGGCTGGC  10.4 upbm affinity estimate (log intensity, higher = more binding, comparable within an allelic series)
39. CCCACGGG  10.3 upbm affinity estimate (log intensity, higher = more binding, comparable within an allelic series)
